PubChem BioAssay (NCI)
Compounds without any hit were thinned out: in the full panel of roughly 83,000, 20% have a hit.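 Compound tested at a single concentration for 48 hours in 96-well plates; a percent growth value below 10 was scored as active.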 Unmarked numbers belong to inactive results. Activity calls are given as the source filed them.

Experiments:
Experiment in all cases: NCI-60 one-dose screen, 48 h (100 = growth as untreated, 0 = no growth, -100 = all killed)
Details in all cases: 10 µM unless noted
SK-MEL-2 melanoma = test system: SK-MEL-2 melanoma
EKVX NSCLC = test system: EKVX NSCLC
SN12C renal = test system: SN12C renal
UO-31 renal = test system: UO-31 renal
TK-10 renal = test system: TK-10 renal
ACHN renal = test system: ACHN renal
A498 renal = test system: A498 renal
MOLT-4 leukemia = test system: MOLT-4 leukemia
SR leukemia = test system: SR leukemia
RPMI-8226 leukemia = test system: RPMI-8226 leukemia
OVCAR-8 ovarian = test system: OVCAR-8 ovarian
OVCAR-5 ovarian = test system: OVCAR-5 ovarian
OVCAR-4 ovarian = test system: OVCAR-4 ovarian
SK-OV-3 ovarian = test system: SK-OV-3 ovarian
IGROV1 ovarian = test system: IGROV1 ovarian
OVCAR-3 ovarian = test system: OVCAR-3 ovarian
HS 578T breast = test system: HS 578T breast
NCI/ADR-RES ovarian = test system: NCI/ADR-RES ovarian
T-47D breast = test system: T-47D breast
CCRF-CEM leukemia = test system: CCRF-CEM leukemia

Compound	growth (SK-MEL-2 melanoma)	growth (EKVX NSCLC) [%]	growth (SN12C renal)	growth (UO-31 renal)	growth (TK-10 renal) [%]	growth (ACHN renal)	growth (A498 renal)	growth (MOLT-4 leukemia)	growth (SR leukemia)	growth (RPMI-8226 leukemia)	growth (OVCAR-8 ovarian)	growth (OVCAR-5 ovarian) [%]	growth (OVCAR-4 ovarian) [%]	growth (SK-OV-3 ovarian) [%]	growth (IGROV1 ovarian) [%]	growth (OVCAR-3 ovarian)	growth (HS 578T breast) [%]	growth (NCI/ADR-RES ovarian)	growth (T-47D breast) [%]	growth (CCRF-CEM leukemia)
CN1CCN(/C=C2\CC(C(=O)NCc3ccc(Cl)cc3Cl)NC2=O)CC1 (centres undefined)	100%	116	106%	95%	92.7	110%	90.8%	95.2%	90.3%	93.9%	99.1%	110	110	107	109	108%	103	107%	113	
O=C1C(Cl)=C(NCCCN(CCCNC2=C(Cl)C(=O)c3ccccc3C2=O)C2=C(Cl)C(=O)c3ccccc3C2=O)C(=O)c2ccccc21	79.4%	80	4.16% (active)	58.1%	146	74.6%	100%	31.6%	2.55% (active)	45.4%		121	33.9	93.8	54.8	-0.584% (active)	67.6	76.1%	51.8	
CCCCCCN1C(=O)CN=C1Nc1ccc2cc3ccc(NC4=NCC(=O)N4CCCCCC)cc3nc2c1	79.9%	56.9	26.7%	51.7%	75.9	67.6%	104%	9.83% (active)	0.413% (active)	-22.6% (active)	73.9%	75	55.6	103	53.7	-35.9% (active)	56.6	81.3%	32.9	
N#Cc1ccc(Oc2ccc3ccc(=O)oc3c2)cc1	135%	110	105%	99.1%	116	98.2%	99%	100%	82.9%	81.5%		104	109	112	121	117%	93.4	107%	94.5	101%
CC(/C=C/c1ccccc1)=N/NC(=O)c1ccncc1	106%	107	99.8%	89%	105	111%	95%	92.2%	88.9%	99.9%	101%	114	105	105	103	109%	99.6	107%	99	
CCCCCCC/C=C/[C@H]1O[C@]23C(=O)C[C@@]4(C[C@@H](OC5OC(CO)C(O)C(O)C5O)C[C@@H]4[C@H]2C=C1C)OC3=O (some centres undefined)	-9.46% (active)	86.9	26.7%	3.36% (active)	35.8	4.9% (active)	70.1%	8.32% (active)	6.22% (active)	-1.42% (active)		27.7	29.6	71.9	15.9	9.92% (active)	61.7	-5.53% (active)	25.2	19%
C=C(C)[C@@H]1CC[C@]2(C(=O)O)CC[C@]3(C)[C@H](CC[C@@H]4[C@@]5(C)C[C@@H](CC#Cc6ccccc6C)C(=O)C(C)(C)[C@@H]5CC[C@]43C)[C@@H]12	41.1%	28.1	37.8%	29.4%	27.3	29.4%	10.7%	13.3%	23%	14.6%		61	31.4	34.2	62	18.3%	45	48%	20.7	31.1%
COC(=O)/C=C/c1cc(OC(C)=O)c2c(c1)C(C(=O)OC)C(c1ccc(OC(C)=O)c(OC(C)=O)c1)O2 (centres undefined)	25%	44.4	23.6%	35.2%	44.7	34.4%	3.78% (active)	15.3%	8.61% (active)	11.1%	-12.5% (active)	50.5	49.5	18.8	20.1	3.01% (active)	41.1	6.1% (active)	49.3	
COc1ccc(-c2[nH]c3ccccc3c2C=C(C#N)C#N)cc1	-14.5% (active)	12.4	44.6%	59.1%	35.5	43%		-14.2% (active)	-27.8% (active)	-43.8% (active)	19.4%	26.7	33.2	28.7	12.3	-6.19% (active)	16.4	-12% (active)	51.5	-5.77% (active)
Cc1nccc2c3ccc(OCc4cn(-c5ccc(Br)cc5)nn4)cc3n(CC(C)C)c12	53%	59.5	61.5%	38.4%	41.1	61.9%		2.93% (active)	-13.9% (active)	-16.2% (active)	40.7%	68.2	58.8	43.4	67.4	57.8%	59.4	32.1%	36.9	35.1%
COC(=O)/C=C1\SC(=Nc2ccc(F)cc2)N(CCc2c[nH]c3ccccc23)C1=O	102%	92.6	103%	81%	106	103%		76.4%	85.5%	93.8%	87.5%	110	106	102	98.5	104%	108	95.8%	91.3	68.2%
Nc1c(C(=O)Nc2ccccc2)sc2nc3c(cc12)CN(C(=O)OCc1ccccc1)CC3	31.8%	69.6	66%	67.5%	98.8	60.2%		37.8%	25.1%	53.1%	68.9%	91.7	75.4	43.7	56.4	16%	53.5	45.6%	68.2	31.8%
C=C(C)[C@@H]1CC[C@]2(C(=O)n3ccnc3)CC[C@]3(C)[C@H](CC[C@@H]4[C@@]5(C)CCCNC(C)(C)[C@@H]5CC[C@]43C)[C@@H]12	53.5%	61.9	29.6%	43.8%	70.5	46.6%		-15.9% (active)	-33% (active)	-51.3% (active)	62.8%	74.9	38.3	61.9	20.4	30.9%	47.4	32.9%	11.4	0.353% (active)
COC(=O)c1cncc(C(=O)Nc2ccc(-n3cnc4ccccc43)cc2)c1	105%	100	101%	93.8%	96.2	90.4%		90.2%	75.4%	74.5%	97.2%	101	107	108	90.5	108%	107	94.9%	74.8	98%
C/C(=C\c1cnc(C)s1)[C@@H]1C[C@@H]2O[C@@H]2CCC[C@H](C)[C@H](O)[C@@H](C)C(=O)C(C)(C)[C@@H](O)CC(=O)O1	27.5%	44.4	54%	36.4%	44.8	52.8%		31.7%	30%	23.2%	48%	38.9	52.5	24.4	38.7	2.54% (active)	39.1	6.61% (active)	33.6	30.7%
